Data from PubChem BioAssay AID1508633 (National Center for Advancing Translational Sciences (NCATS), 2021).
Inconclusive results are not listed. Calls of active or inactive are those of the source. Calls follow the shape of the dose curve; as a rule, active = well fitted inhibition curve with a large enough effect; inconclusive = small, poorly fitted or top-dose-only effect; inactive = no such curve, though single readings can be large or run the other way. Where a SMILES comes first, the peptide text is derived from it. [ ]: non-standard residue; d: D form. The star is where a group is joined. Cbz = O=C(OCc1ccccc1)*; Nva = CCC[CH](N)C(=O)O

These compounds were tested on zebrafish ABCB5 (Abcb5) multidrug transporter (assay: qHTS for characterization and localization of zebrafish homologs of the human ABCB1 multidrug transporter: ABCB5 transfected cells). Details: CellTiter-Glo luminescence viability, 72 h; series mostly up to 46.1 µM; activity, negative = inhibition: at the top concentration.
Description: The zebrafish has emerged as a potential model to study the blood-brain barrier (BBB) given its similarities with mammalian systems. However, little information has been available with regard to homologous ATP-binding cassette transporters expressed at the zebrafish BBB. Two transporters that are highly expressed at the human BBB are P-glycoprotein (P-gp, encoded by the ABCB1 gene) and ABCG2 (encoded by the ABCG2 gene). In this study, we focus on characterization of P-gp homologs in the zebrafish, which has two genes that are homologous to human ABCB1 - abcb4 and abcb5. We generated stably-transfected cell lines to determine their substrate specificities. […] Zebrafish abcb4 also colocalized with claudin 5 expression in brain endothelial cells.
A high-throughput screen was performed as previously described on empty vector transfected cells, P-gp-overexpressing MDR-19 cells and cells transfected with full-length zebrafish abcb4 (ZF Abcb4) or abcb5 (ZF Abcb5). Briefly, cells were plated into 1536-well plates at a density of 500 cells/well in 5 uL media. P-gp substrate compounds (approximately 90) selected from our previous study were then added at varying concentrations using a 1536-head pin tool (Kalypsis, San Diego, CA) and plates were incubated at 37C in 5% CO2 for 72 h. CellTiter-Glo reagent (Promega) was dispensed into the wells, incubated for 5 min and luminescence was read on a ViewLux instrument (Perkin-Elmer).
Cytotoxic compounds were defined as those that yielded a curve class of -1.1, -1.2, -2.1, -2.2, -2.3, or -2.4, a maximum response of >50% and an AC50 of < 10 uM. All compounds from screening analysis were tested in Vector (empty vector control), MDR-19 (P-gp overexpressing), zebrafish abcb4 (ZF Abcb4) and abcb5 (ZF Abcb5) expression cell lines.
1. Tobie D Lee, Olivia W Lee, Kyle R Brimacombe, Lu Chen, Rajarshi Guha, Sabrina Lusvarghi, Bethilehem G Tebase, Carleen Klumpp-Thomas, Robert W Robey, Suresh V Ambudkar, Min Shen, Michael M Gottesman, Matthew D Hall. A High-Throughput Screen of a Library of Therapeutics Identifies Cytotoxic Substrates of P-glycoprotein. Mol Pharmacol. 2019, Nov;96(5):629-640.
For `Cc1[nH]c2ccccc2c1CCNCc1ccc(/C=C/C(=O)NO)cc1`, the Potency was 590 nM (active).
With `N=C(N)c1ccc(OCCCCCOc2ccc(C(=N)N)cc2)cc1` the Potency was 13200 nM (active).
`Cc1ccc(C(=O)N(CCCN)C(c2nc3cc(Cl)ccc3c(=O)n2Cc2ccccc2)C(C)C)cc1` (stereo not given) was tested, and the Potency was 23500 nM (active).
For `CC[n+]1c(-c2ccccc2)c2cc(N)ccc2c2ccc(N)cc21`, the Potency was 11800 nM (active).
`C=C1CO[C@@]2(O[C@H]3CC4C5CC=C6C[C@@H](O)C[C@@H](O[C@@H]7OC[C@H](O)[C@H](O[C@@H]8OC[C@@H](O)[C@H](O)[C@H]8O)[C@H]7O[C@@H]7O[C@@H](C)[C@H](OC(C)=O)[C@@H](OC(C)=O)[C@H]7OC(C)=O)[C@]6(C)C5CC[C@]4(C)[C@@H]3[C@@H]2C)[C@@H](O)[C@H]1OC1OC(C)C(O)C(O)C1O` (stereo not given in full) was tested, and the activity, negative = inhibition was 3.83% [at 8.96 µM] (inactive).
In the case of `COCCn1c2c([n+](Cc3cnccn3)c1C)C(=O)c1ccccc1C2=O`, the Potency is reported as 93.5 nM (active).
For `CC(C)C[C@H](NC(=O)[C@@H](NC(=O)c1cccc(-c2ccccc2)n1)[C@@H](C)O)B(O)O`, the Potency was 118 nM (active).
`CC(C)C[C@@H](C=O)NC(=O)[C@H](CC(C)C)NC(=O)[C@H](CC(C)C)NC(=O)OCc1ccccc1` (Cbz-Leu-Leu-Leu-aldehyde) was tested, and the Potency was 1180 nM (active).
With `CN(C)c1ccc(C(=C2C=CC(=[N+](C)C)C=C2)c2ccc(N(C)C)cc2)cc1` the Potency was 935 nM (active).
For `CC[C@@]1([C@@H]2O[C@@H]([C@H]3O[C@@](O)(CO)[C@H](C)C[C@@H]3C)C[C@@H]2C)CC[C@H]([C@]2(C)CC[C@]3(C[C@H](O)[C@@H](C)[C@@H]([C@@H](C)[C@@H](OC)[C@H](C)C(=O)O)O3)O2)O1`, the Potency was 2640 nM (active).
`CCC(C)C(=O)OC1CC(O)C23C4OCC5(C(O)CC2C1(C)C(O)O4)C3C(=O)C(O)C1(C)C(O)(c2ccoc2)CC2OC251` (stereo not given) was tested, and the “activity, negative = inhibition” value was 4.67% [at 15.2 µM] (inactive).
In the case of `Cc1cc(N)c2ccccc2[n+]1CCCCCCCCCC[n+]1c(C)cc(N)c2ccccc21`, the Potency is reported as 8330 nM (active).
In the case of `CCN(CCCO)CCCOc1ccc2c(Nc3cc(CC(=O)Nc4cccc(F)c4)[nH]n3)ncnc2c1`, the “activity, negative = inhibition” value is reported as -2.49% (inactive).
For `C[C@@H]1O[C@@H](O[C@H]2[C@@H](OC(=O)[C@]34CCC(C)(C)CC3C3=CCC5[C@@]6(C)C[C@H](O)[C@H](O[C@@H]7O[C@H](CO)[C@@H](O)[C@H](O)[C@H]7O[C@@H]7OC[C@@H](O)[C@H](O)[C@H]7O)[C@@](C)(C(=O)O)C6CC[C@@]5(C)[C@]3(C)CC4)OC[C@H](O)[C@@H]2O)[C@H](O)[C@H](O)[C@H]1O[C@@H]1OC[C@@H](O)[C@H](O)[C@H]1O` (stereo not given in full), the activity, negative = inhibition was -6.88% [at 8.96 µM] (inactive).
For `CC(=O)O[C@@H]1C[C@H](O)[C@@]23CO[C@@H](O)C1(C)[C@@H]2C[C@@H](O)[C@]1(C)[C@@H]3C(=O)[C@H](OC(C)=O)[C@@]2(C)[C@H](c3ccoc3)C[C@H]3O[C@]321`, the Potency was 1050 nM (active).
With `NC(=O)Nc1cc(-c2cccc(F)c2)sc1C(=O)N[C@H]1CCCNC1` the Potency was 662 nM (active).
With `C#Cc1cccc(Nc2ncnc3cc(OC)c(OCCCCCCC(=O)NO)cc23)c1` the Potency was 8330 nM (active).
For `CN(C)CCN(C)C(=O)c1ccc(NC(=O)Nc2ccc(-c3nc(N4CCOCC4)c4ccn(CC(F)(F)F)c4n3)cc2)cc1`, the Potency was 2350 nM (active).
`C[C@@]12O[C@@H](C[C@]1(O)CO)n1c3ccccc3c3c4c(c5c6ccccc6n2c5c31)CNC4=O` was tested, and the Potency was 5260 nM (active).
In the case of `Cc1ccc(C(=O)N(CCCN)[C@@H](c2oc3cc(Cl)ccc3c(=O)c2Cc2ccccc2)C(C)C)cc1`, the Potency is reported as 23500 nM (active).
`Cc1ccc(-c2ncn(-c3ccc(Nc4nccc(-c5cccc(N6CCOCC6)c5)n4)cc3)n2)cn1` was tested, and the Potency was 5900 nM (active).
With `COc1cc2ncn(-c3cc(OCc4ccccc4C(F)(F)F)c(C(N)=O)s3)c2cc1OC` the Potency was 6790 nM (active).
In the case of `COC[C@H](NC(=O)c1cnc(C)s1)C(=O)N[C@@H](COC)C(=O)N[C@@H](Cc1ccccc1)C(=O)[C@@]1(C)CO1`, the Potency is reported as 166 nM (active).
In the case of `CC(C)C[C@H](NC(=O)[C@H](CCc1ccccc1)NC(=O)CN1CCOCC1)C(=O)N[C@@H](Cc1ccccc1)C(=O)N[C@@H](CC(C)C)C(=O)[C@@]1(C)CO1`, the Potency is reported as 166 nM (active).
In the case of `COc1cc(N2CCC(O)CC2)ccc1Nc1nc(Nc2ccccc2S(=O)(=O)C(C)C)c2[nH]cnc2n1`, the “activity, negative = inhibition” value is reported as -14.4% (inactive).
For `CCCC(C=O)NC(=O)C(CC(C)C)NC(=O)C(CC(C)C)NC(=O)OCc1ccccc1` (stereo not drawn) (Cbz-Leu-Leu-[Nva]-aldehyde; configuration not given here), the Potency was 1870 nM (active).
For `CCS(=O)(=O)c1cccc(-c2cc(C(=O)NC3CCN(C)CC3)c(C)c3[nH]c4ncc(C)cc4c23)c1`, the “activity, negative = inhibition” value was -11.8% (inactive).
With `Oc1ccc(-c2ccc(-c3cc(Nc4cccc(CNC5CC5)c4)n[nH]3)cc2)c(O)c1` the Potency was 5260 nM (active).
In the case of `C#CCN(Cc1cc2c(=O)n(C)c(CN3CCN(C)CC3)nc2cc1Cl)c1ccc(C(=O)NCc2cccnc2)cc1`, the “activity, negative = inhibition” value is reported as -17.2% (inactive).
`COc1cc2c(NC3CCN(C(C)C)CC3)nc(N3CCCN(C)CC3)nc2cc1OCCCN1CCCC1` was tested, and the “activity, negative = inhibition” value was -16.3% (inactive).
In the case of `CN(C)C1CCN(C(=O)c2ccc(NC(=O)Nc3ccc(-c4nc(N5CCOCC5)nc(N5CCOCC5)n4)cc3)cc2)CC1`, the Potency is reported as 7430 nM (active).
With `COc1cc2c(NC3CCN(C(C)C)CC3)nc(N3CCCN(C)CC3)nc2cc1OCCOCCN(C)C` the “activity, negative = inhibition” value was -17.1% (inactive).
In the case of `CCn1nnc2c(N3CCOCC3)nc(-c3ccc(NC(=O)Nc4ccc(C(=O)N5CCN(C)CC5)cc4)cc3)nc21`, the Potency is reported as 1870 nM (active).
`Cc1cc(Nc2cc(NC(=O)c3c(Cl)cccc3Cl)ccn2)nc(N)n1` was tested, and the Potency was 7430 nM (active).
With `COc1cc(C(=O)NC2CCN(C)CC2)ccc1Nc1ncc2c(n1)N(C1CCCC1)CC(F)(F)C(=O)N2C` the Potency was 1180 nM (active).
For `CCc1cccc(CC)c1NC(=O)N1Cc2[nH]nc(NC(=O)c3ccc(N4CCN(C)CC4)cc3)c2C1`, the “activity, negative = inhibition” value was -1.82% (inactive).
With `NC(=O)Nc1cc(-c2ccc(CN3CCOCC3)c(F)c2)sc1C(=O)N[C@H]1CCCNC1` the Potency was 1480 nM (active).
`CN(C)C1CCN(C(=O)c2ccc(NC(=O)Nc3nc(N4CCOCC4)nc(N4CCOCC4)n3)cc2)CC1` was tested, and the Potency was 4690 nM (active).
For `C[C@@H](Oc1cc(-n2cnc3ccc(CN4CCN(C)CC4)cc32)sc1C(N)=O)c1ccccc1C(F)(F)F`, the Potency was 4180 nM (active).
`CCN(CC)Cc1ccc(C(=O)N(CCc2ccccc2OC)[C@@H]2CCNC2)cc1` was tested, and the “activity, negative = inhibition” value was 2.08% (inactive).
